# Source: PubChem BioAssay
# The list is not random: actives were taken first. Their share in the collection is about 19%.
# IL-1B inflam inh: inflammasome signaling inhibition, IL-1 beta readout; THP-1 LPS/ATP IL-1B secretion, AlphaLISA, 16 h; active compounds read low; AID 743279; activity change, % at 57.5 µM; 360,000 tested, 4.7% active; in the data active means activity change below about -50%; inconclusive means mostly about -30% to -49%
#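 THP-1 cells pretreated 1 hr with compounds (up to 57.5 uM final), then stimulated with LPS (250 ng/mL final) plus ATP (1.25 mM final); secreted IL-1B measured by AlphaLISA after 16 hr, decreased signal indicating inhibition.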
# HT1080 IDH1KD tx: toxicity to HT-1080 IDH1 knockdown cells (counter line). HT-1080 IDH1 knockdown viability, ATP luminescence, 48 h. Potency, µM (highest dose often 46.1 µM), without a hit: at the highest dose activity, negative = toxicity, usual class: cytotoxic. 360,000 tested, 2% active;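 further: potency means the concentration at half of the fitted maximal effect; 0% = DMSO wells and -100% = cell-free medium wells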
#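 Cytotoxicity counter-line: IDH1KD HT-1080, 48 h, CellTiter-Glo. Curves classed by r2, magnitude and activity.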
# HT1080-NT tox: kills 2HG-producing HT-1080-NT fibrosarcoma cells | AID 686970 | HT-1080-NT fibrosarcoma viability, CellTiter-Glo ATP luminescence, 48 h | Potency, µM (series often up to 46.1 µM), without a hit: at the top dose activity, negative = less viability, actives largely listed as cytotoxic | 360,000 tested, 1.6% active;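 further: NT is the 2HG producing partner of a matched IDH1 knockdown line; potency means the concentration at half of the fitted maximal effect; 0% = DMSO-treated cells and -100% = media-only wells without cells; nearly all actives have a fitted effect of over 55% in size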
#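 750 cells/well, RPMI + 5% FBS; 2 h settle, compound pin-transfer, 48 h at 37 degrees C. CellTiter-Glo 10 min RT, luminescence. Normalized to DMSO and media-only wells.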
# DT40 TDP1 no CPT: qHTS for Inhibitors of human tyrosyl-DNA phosphodiesterase 1 (TDP1): qHTS in cells in absence of CPT | DT40 Tdp1-/- hTDP1 cells, no CPT, ATP luminescence, 48 h | Potency, µM (titrated, usually from 46.2 µM), without a hit: top-dose activity change, negative = growth inhibition, actives largely listed as inhibitors | 420,000 tested, 15% active; further: potency means the concentration at half of the fitted maximal effect; nearly all actives have a fitted effect of over 55% in size
#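 Luminescent ATP content (CellTiter-Glo) served as the growth readout. Knockout chicken DT40 cells expressing human TDP1 were exposed to compounds without camptothecin for a minimum 48 hr at 37 °C.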
# DT40 TDP1 CPT: growth inhibition of DT40 Tdp1-/-;hTDP1 cells with camptothecin (screen for TDP1 inhibitors); chicken DT40 Tdp1-/-;hTDP1 cells + 20 nM CPT, ATP luminescence, 48 h; Potency, µM (highest dose often 46.2 µM), inactives show top-dose activity change, negative = growth inhibition, most hits filed as inhibitors; 420,000 tested, 12% active; further: potency means the concentration at half of the fitted maximal effect; nearly all actives have a fitted effect of over 55% in size
#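 Chicken DT40 Tdp1-/- cells stably complemented with human TDP1 were seeded at 400 cells/well in medium containing 20 nM camptothecin, exposed to pin-transferred compounds, and grown at 37 °C for at least 48 hr. Viability was read as ATP luminescence.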
# The depositor's hits bear a star; i = inactive; ? = inconclusive; nt = no result shown; [ ] = another dose, or the depositor's remark. Unless noted, the call rests on the fitted dose curve; in most records, active means well fitted curve in the direction sought with a large enough effect; inconclusive means small, poorly fitted or top-dose-only effect, or another doubt; inactive means no such curve, though single readings can be large; an effect the other way counts as inactive or inconclusive. Unless noted, on the % scale 0 is the no-effect control and ±100 the full control effect.
SMILES,IL-1B inflam inh,HT1080 IDH1KD tx,HT1080-NT tox,DT40 TDP1 no CPT,DT40 TDP1 CPT
CCCCNC(=O)CCCn1c(=O)c2ccccc2n(Cc2c(C)cc(C)cc2C)c1=O,nt,nt,nt,-4%,1%
COc1ccc(CCNC(=O)c2cnn(-c3cccc(C)c3)c2C2CCN(C(=O)OC(C)(C)C)CC2)cc1OC,nt,nt,nt,15µM*,?
CCc1cccc2c(N=O)c(O)[nH]c12,-64*,-18%,0%,-17%,-2%
CC1(C)OC(=O)N(c2ccccc2)C12C=Cc1c(ccc3ccccc13)O2 (stereo unspecified),-4,?,-8%,?,?
O=C(c1cc(S(=O)(=O)N2CCOCC2)ccc1Cl)N1CCc2ccccc2C1,8,1%,3%,?,-30%
CCOC(=O)c1cnc2c(c(C)nn2C)c1Oc1ccc(Cl)cc1,28,-27%,-22%,?,16µM*
CC(=O)N[C@@H](CC(C)C)C(=O)O,nt,nt,nt,-1%,-6%
COc1cc(OC)c(/C=C/c2cc3c4ccccc4ccc3[n+](C)c2)c(OC)c1,nt,nt,nt,?,-117%
CCOC(=O)[C@H]1[C@H]2COc3ccc(Cl)cc3[C@@H]2N2C(=O)c3cc(Br)ccc3NC(=O)[C@@]12C,?,-9%,-8%,21µM*,16µM*
O=C(NCc1csc(-c2cccs2)n1)C1CCCCC1,18,-2%,-2%,?,-12%
Cc1ccccc1Nc1cc(C)c2c(O)cccc2n1,-87*,-6%,-18%,?,?
CCCc1ccc2oc(C(=O)NCCc3nc(C(=O)OCC)cs3)c(C)c2c1,i,-15%,-19%,?,?
CC(Sc1nc2ccccc2c(=O)n1CC1CCCO1)C(=O)Nc1ccc(S(N)(=O)=O)cc1 (stereo unspecified),-7,12%,-5%,-29%,-11%
COc1ccccc1NC(=O)c1ccc(C)c(S(=O)(=O)N2CCCCC2)c1,-19,?,-8%,26µM*,?
CSc1cccc(NS(=O)(=O)c2ccc3c(c2)CCN3C(C)=O)c1,-12,-26%,-23%,3.7µM*,9.2µM*
COc1ccccc1N1CCN(C(=O)/C=C/c2ccc3c(c2)OCO3)CC1,13,5%,10%,21µM*,21µM*
COC(=O)c1ccc(N2CCN(C)CC2)c(NC(=O)c2cc3ccccc3o2)c1,8,2%,-1%,23µM*,21µM*
CCC(C)(C)C1CCc2[nH]nc(C(=O)NN)c2C1 (stereo unspecified),-18,?,-15%,?,-22%
O=C(NCc1ccc(F)cc1)C(=O)Nc1ccc2nc3n(c(=O)c2c1)CCCCC3,nt,nt,nt,-7%,6%
O=C(CSc1ccc(-c2nc3ccccc3[nH]2)cn1)Nc1ccc2c(c1)OCCO2,4,-6%,0%,-24%,-27%
O=C(CS(=O)(=O)c1ccccc1)N1CCN(c2ccccc2)CC1,-2,3%,12%,-11%,-3%
FC(F)(F)c1cnc(/C=C/Nc2ccccc2Cl)c(Cl)c1,17,0%,-4%,-10%,-6%
CCOc1ccc(Nc2nc(N)nc(CN3CCN(c4ccccc4F)CC3)n2)cc1,-8,-16%,-1%,18µM*,-10%
CCN(CC(=O)Nc1ccc(NC(C)=O)cc1)C(=O)/C=C/c1ccc([N+](=O)[O-])cc1,-2,1%,2%,-17%,-8%
O=C(CCOc1ccccc1)Nc1ccc(Cl)c(S(=O)(=O)N2CCOCC2)c1,-72*,-9%,5%,?,?
SMILES,IL-1B inflam inh,HT1080 IDH1KD tx,HT1080-NT tox,DT40 TDP1 no CPT,DT40 TDP1 CPT
COc1ccc(Cc2cc(NCc3ccccc3)c3ncn(C(C)C)c3c2)cc1,-15,-22%,?,21µM*,?
c1ccc2c(-c3cc(C4CCNCC4)[nH]n3)cccc2c1,-25,21µM*,23µM*,?,21µM*
Cc1oc(-c2cccc(Cl)c2)nc1Cn1c(SCc2ccc(F)cc2)nc2cccnc21,nt,nt,nt,26µM*,26µM*
Cc1ccc(NC(=O)CN2C(=O)NC(Cc3c[nH]c4ccccc34)C2=O)cc1S(=O)(=O)N1CCCCC1 (stereo unspecified),?,-28%,-28%,21µM*,21µM*
CSc1nc2sc3c(c2c(=O)[nH]1)CCC3,6,16%,17%,-17%,-10%
COc1ccc(CCNC(=O)c2cc(-c3ccc(Cl)cc3)on2)cc1OC,nt,nt,nt,0%,-2%
O=C(OC1Cc2c(O)cc(O)cc2OC1c1cc(O)c(O)c(O)c1-c1c(C2Oc3cc(O)cc(O)c3CC2OC(=O)c2cc(O)c(O)c(O)c2)cc(O)c(O)c1O)c1cc(O)c(O)c(O)c1 (stereo unspecified),nt,nt,nt,4%,-3%
Clc1cccc[n+]1CCc1ccccc1,nt,nt,nt,7%,-28%
CCN(CC)/C(=N\S(=O)(=O)c1ccc(F)cc1)c1ccccc1,-18,-7%,12%,-6%,12%
CCCCCCCCCn1ccc(=N)cc1,-94*,15µM*,?,0.15µM*,0.23µM*
CCOC(=O)/C(=C/c1c[nH]c2ccccc12)NC(C)=O,19,-1%,6%,-16%,-12%
COc1ccc2nc(N3C(=O)C(O)=C(C(=O)c4ccco4)C3c3ccc(C)o3)sc2c1 (stereo unspecified),52,-28%,-26%,18µM*,-17%
COc1ccc(OC)c(CCNC(=O)c2cnn(-c3ccc(C)cc3C)c2C2CCN(C(=O)OC(C)(C)C)CC2)c1,nt,nt,nt,15µM*,4.6µM*
CN(C)CCC(=O)c1ccc(Cl)cc1,-5,10%,-3%,4.6µM*,2.6µM*
O=C(Cn1nc(-c2cccc([N+](=O)[O-])c2)c2ccccc2c1=O)NCC1CCCO1 (stereo unspecified),-11,12%,12%,0%,-6%
CCCCCCCCNCCS(=O)(=O)NCCCCCCCC,0,5%,1%,16µM*,?
O=C(NS(=O)(=O)Oc1ccccc1F)OC[C@@H]1CCCN2CCCCC12 (stereo partly specified),-13,17%,0%,-5%,-4%
O=C(CSc1nc(C2CC2)nc2sc3c(c12)CCCC3)NCc1ccco1,0,4%,0%,-12%,2%
COc1ccc(Cc2nc3ccc(C(=O)N4CCCCC4CO)cc3o2)cc1OC (stereo unspecified),9,-12%,3%,21µM*,?
N#C/C(=N\Nc1cccc(C(F)(F)F)c1)C(=O)c1ccsc1,?,?,4.6µM*,5.8µM*,5.2µM*
Cc1cccc(-c2nc(SCCCOc3cc(C)c(Cl)c(C)c3)n3[nH]c(=O)cc3n2)c1,nt,nt,nt,-15%,-12%
CC(=O)c1ccc(NC(=S)Nc2ccc3cn[nH]c3c2)cc1,-73*,0%,-2%,?,?
Cn1c(SCC(=O)c2ccc3c(c2)NC(=O)CO3)nc2ccccc21,43,30%,10%,?,?
COc1ccc(CCNC(=S)NCc2cccs2)cc1OC,-22,0%,-13%,?,?
O=C1OCCC1=CN1CCCCC1,-11,12%,6%,-33%,5%
